Values joined by “and” are separate entries in the source; they are usually repeats but may differ in a detail not shown here. Identical values can stand only once. Among all 5,500 compounds or so, about 2,000 (36%) were called active. Inconclusive results (about 18%) are left out. No stated cut-off is given here; in the data, active means normalized growth mostly below about 0.91 (no sharp cut-off); inconclusive means no clear call, values can overlap the other calls; inactive means mostly above about 0.92. The list shows a part of the results.
Test: chemical genetic growth profiling, strain panel (AID 1159580);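 further: tested at 20 µM; growth read once vehicle control cultures reached saturation at 30 °C; 1 = growth at the plate median or of vehicle wells; lower values mean less growth of the strain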
Conditions: S. cerevisiae deletion strains, growth OD

Measured: normalized growth

COc1ccc(C(=O)CC(=O)O)c2c1C=CC(C)(C)O2
inactive: locus YAL021C, strain ccr4, hits give low values 1 | locus YAL026C, strain drs2, hits give low values 1 | locus YAL030W, strain snc1, hits give low values 0.992 | locus YBL061C, strain skt5, hits give low values 0.999 | locus YBR009C, strain hhf1, hits give low values 1.01 | locus YBR021W, strain FUR4, hits give low values 0.986 | locus YBR023C, strain chs3, hits give low values 1.01 | locus YBR171W, strain sec66, hits give low values 0.986 | locus YBR229C, strain ROT2, hits give low values 0.983 | locus YBR231C, strain swc5, hits give low values 0.987 | locus YBR279W, strain paf1, hits give low values 1.01 | locus YCL011C, strain gbp2, hits give low values 1.01 | locus YCL016C, strain dcc1, hits give low values 1.02 | locus YCL029C, strain bik1, hits give low values 0.997 | locus YCL061C, strain MRC1, hits give low values 1 | locus YCL069W, strain vba3, hits give low values 1.01 | locus YCR088W, strain abp1, hits give low values 0.995 | locus YDL005C, strain med2, hits give low values 0.983 | locus YDL035C, strain GPR1, hits give low values 1.02 | locus YDL040C, strain nat1, hits give low values 1 | locus YDL074C, strain BRE1, hits give low values 1 | locus YDL101C, strain DUN1, hits give low values 1.01 | locus YDL185W, strain tfp1, hits give low values 0.988 | locus YDL192W, strain arf1, hits give low values 0.996 | locus YDR001C, strain nth1, hits give low values 0.995 | locus YDR069C, strain doa4, hits give low values 0.984 | locus YDR101C, strain arx1, hits give low values 0.995 | locus YDR137W, strain rgp1, hits give low values 1.03 | locus YDR150W, strain NUM1, hits give low values 0.999 | locus YDR159W, strain sac3, hits give low values 0.956 | locus YDR162C, strain NBP2, hits give low values 1.06 | locus YDR195W, strain ref2 0.962 | locus YDR297W, strain sur2, hits give low values 0.997 | locus YDR318W, strain mcm21, hits give low values 0.997 | locus YDR334W, strain swr1, hits give low values 0.997 | locus YDR335W, strain msn5, hits give low values 1.01 | locus YDR388W, hits give low values 1.01 | locus YDR392W, strain spt3, hits give low values 0.96 | locus YDR502C, strain sam2, hits give low values 1.02 | locus YEL003W, strain gim4, hits give low values 0.999 | locus YEL037C, strain rad23, hits give low values 0.999 | locus YEL061C, strain CIN8, hits give low values 0.998 | locus YER015W, strain faa2, hits give low values 1.01 | locus YER016W, strain bim1, hits give low values 0.99 | locus YER110C, hits give low values 0.977 | locus YER111C, strain swi4, hits give low values 1 | locus YER155C, strain BEM2 (second series), hits give low values 0.99 | locus YER155C, strain BEM2, hits give low values 0.983 | locus YER167W, strain BCK2, hits give low values 0.993 | locus YFR010W, strain ubp6, hits give low values 0.994 | locus YGL078C, strain dbp3, hits give low values 0.994 | locus YGL086W, strain mad1, hits give low values 0.99 | locus YGL167C, strain pmr1, hits give low values 0.994 | locus YGL173C, strain kem1, hits give low values 0.99 | locus YGL227W, strain vid30, hits give low values 0.981 | locus YGL240W, strain doc1, hits give low values 1.02 | locus YGL248W, strain PDE1, hits give low values 1 | locus YGL253W, strain hxk2, hits give low values 1 | locus YGR078C, strain PAC10, hits give low values 1.03 | locus YGR135W, strain pre9, hits give low values 0.992 | locus YGR252W, strain gcn5, hits give low values 0.979 | locus YHR013C, strain ard1, hits give low values 1.02 | locus YHR027C, strain rpn1, hits give low values 0.982 | locus YHR030C, strain SLT2, hits give low values 0.997 | locus YHR079C, strain IRE1 (second series), hits give low values 0.991 | locus YHR079C, strain IRE1, hits give low values 0.987 | locus YHR094C, strain hxt1, hits give low values 1 | locus YHR129C, strain ARP1, hits give low values 0.998 | locus YHR142W, strain chs7, hits give low values 1 | locus YHR200W, strain rpn10, hits give low values 0.987 | locus YIL066C, strain RNR3, hits give low values 1.02 | locus YIL073C, strain SPO22, hits give low values 1.04 | locus YIL125W, strain kgd1, hits give low values 1.01 | locus YIR030C, strain dcg1, hits give low values 0.993 | locus YJL092W, strain hpr5, hits give low values 1 | locus YJL095W, strain BCK1 (second series), hits give low values 0.99 | locus YJL095W, strain BCK1, hits give low values 1.05 and 1.08 | locus YJL115W, strain asf1, hits give low values 1 | locus YJL129C, strain trk1, hits give low values 1 | locus YJL134W, strain LCB3, hits give low values 0.995 | locus YJL154C, strain vps35, hits give low values 0.996 | locus YJL164C, strain tpk1, hits give low values 1.01 | locus YJL166W, strain qcr8, hits give low values 1 | locus YJL168C, strain set2, hits give low values 0.998 | locus YJL187C, strain SWE1 (second series), hits give low values 1.02 | locus YJL187C, strain SWE1, hits give low values 1.01 | locus YJR043C, strain POL32, hits give low values 1.04 | locus YJR066W, strain TOR1, hits give low values 0.949 | locus YJR075W, strain HOC1, hits give low values 1.02 | locus YKL009W, strain mrt4, hits give low values 1.03 | locus YKL068W, hits give low values 0.992 | locus YKL085W, strain MDH1 (second series), hits give low values 1 | locus YKL085W, strain MDH1, hits give low values 1 | locus YKL160W, strain elf1, hits give low values 1.01 | locus YKL190W, strain CNB1, hits give low values 0.994 | locus YKR001C, strain vps1, hits give low values 0.994 | locus YKR026C, strain gcn3, hits give low values 0.995 | locus YKR091W, strain srl3, hits give low values 0.997 | locus YLL001W, strain dnm1, hits give low values 1.01 | locus YLL026W, hits give low values 1 | locus YLL041C, strain sdh2, hits give low values 1.01 | locus YLR027C, strain aat2, hits give low values 1.01 | locus YLR039C, strain RIC1, hits give low values 1.08 | locus YLR058C, strain SHM2, hits give low values 0.996 | locus YLR102C, strain apc9, hits give low values 0.992 | locus YLR113W, strain HOG1, hits give low values 1.07 | locus YLR221C, strain rsa3, hits give low values 0.99 | locus YLR258W, strain gsy2, hits give low values 1 | locus YLR262C, strain YPT6 (second series), hits give low values 1.03 | locus YLR262C, strain YPT6, hits give low values 1.06 | locus YLR268W, strain sec22, hits give low values 1.01 | locus YLR320W, strain mms22, hits give low values 0.987 | locus YLR330W, strain CHS5, hits give low values 0.995 | locus YLR342W, strain FKS1 (second series), hits give low values 1 | locus YLR342W, strain FKS1, hits give low values 0.999 | locus YLR357W, strain rsc2, hits give low values 0.959 | locus YLR370C, strain arc18, hits give low values 1.03 | locus YLR371W, strain rom2, hits give low values 0.997 | locus YLR384C, strain iki3, hits give low values 0.99 | locus YLR418C, strain cdc73, hits give low values 0.998 | locus YML016C, strain PPZ1, hits give low values 0.99 | locus YML032C, strain rad52, hits give low values 1 | locus YML120C, strain ndi1, hits give low values 1.01 | locus YML124C, strain tub3, hits give low values 0.997 | locus YMR058W, strain fet3, hits give low values 1.01 | locus YMR078C, strain ctf18, hits give low values 0.977 | locus YMR125W, strain sto1, hits give low values 0.994 | locus YMR129W, hits give low values 1 | locus YMR205C, strain PFK2, hits give low values 1.01 | locus YMR223W, strain ubp8, hits give low values 1.01 | locus YMR231W, strain pep5, hits give low values 0.994 | locus YMR263W, strain SAP30, hits give low values 1.01 | locus YMR307W, strain GAS1, hits give low values 0.939 | locus YNL067W, strain RPL9B, hits give low values 1.04 | locus YNL071W, strain lat1, hits give low values 1.01 | locus YNL153C, strain GIM3, hits give low values 1.04 | locus YNL183C, strain NPR1, hits give low values 0.995 | locus YNL209W, strain ssb2, hits give low values 1.01 | locus YNL233W, strain BNI4, hits give low values 1.03 | locus YNL248C, strain rpa49, hits give low values 0.903 | locus YNL250W, strain rad50, hits give low values 0.981 | locus YNL271C, strain bni1, hits give low values 0.984 | locus YNL298W, strain CLA4, hits give low values 0.979 | locus YNL307C, strain MCK1, hits give low values 0.99 | locus YNL322C, strain KRE1 (second series), hits give low values 1.01 | locus YNL322C, strain KRE1, hits give low values 0.998 | locus YNR049C, strain mso1, hits give low values 1.02 | locus YNR052C, strain pop2, hits give low values 0.985 | locus YOL006C, strain TOP1, hits give low values 1.11 | locus YOL012C, strain htz1 0.738 | locus YOL147C, strain pex11, hits give low values 0.993 | locus YOR001W, strain rrp6, hits give low values 0.971 | locus YOR061W, strain CKA2, hits give low values 0.993 | locus YOR069W, strain VPS5, hits give low values 0.989 | locus YOR070C, strain gyp1, hits give low values 1 | locus YOR080W, strain dia2, hits give low values 0.994 | locus YOR083W, strain WHI5, hits give low values 1.01 | locus YOR106W, strain vam3, hits give low values 1.03 | locus YOR136W, strain idh2, hits give low values 0.985 | locus YOR144C, strain elg1, hits give low values 0.999 | locus YOR184W, strain ser1, hits give low values 1.03 | locus YOR231W, strain MKK1, hits give low values 0.994 | locus YOR265W, strain rbl2, hits give low values 1.02 | locus YOR270C, strain vph1, hits give low values 0.995 | locus YOR290C, strain snf2, hits give low values 0.997 | locus YOR316C, strain cot1, hits give low values 0.996 | locus YPL051W, strain arl3, hits give low values 1.01 | locus YPL078C, strain atp4, hits give low values 1.03 | locus YPL106C, strain sse1, hits give low values 0.987 | locus YPL240C, strain hsp82, hits give low values 0.999 | locus YPL241C, strain CIN2, hits give low values 0.996 | locus YPL256C, strain CLN2, hits give low values 0.997 | locus YPR119W, strain clb2, hits give low values 1 | locus YPR141C, strain kar3, hits give low values 0.991 | locus YPR163C, strain tif3, hits give low values 0.992 | locus YPR167C, strain met16, hits give low values 0.995 | strain wtn01, hits give low values 0.991
